The term Inhibition denotes the drop in the measured response relative to a control, in per cent.

Potency and affinity values are given separately.

One experiment concerns Staphylococcus aureus. The note with it: Concentration 32 ug.mL-1;; ASSAY_TEST Inhibition of Bacterial Growth; detection method Absorption (OD600); MEDIA CAMHB; plate type 384well; NBS; CORNING #3640; time 18 hr.
Another experiment has as its system Escherichia coli. As to conditions: Concentration 32 ug.mL-1;; ASSAY_TEST Inhibition of Bacterial Growth; detection method Absorption (OD600); MEDIA CAMHB; plate type 384well; NBS; CORNING #3640; time 18 hr.

Consider `COc1ccc(NC(=O)Cn2nc3nc(N4CCCCCC4)ccn3c2=O)cc1Cl`, for which the Inhibition in the experiment with Staphylococcus aureus is on record as -1.58%; in the experiment on Escherichia coli it was -10.88%.
Consider `O=c1n(Cc2nc(-c3ccc(Cl)cc3)no2)nc2ccc(-c3ccccc3)nn12`, for which the Inhibition in the experiment on Staphylococcus aureus is recorded as 1%; with Escherichia coli, -5.36%.
Consider `O=S(=O)(c1ccc2nncn2c1)N(Cc1ccc(Cl)cc1)c1ccc2c(c1)OCO2`, for which the Inhibition is 11.62% in the experiment with Staphylococcus aureus and -6.36% in the experiment with Escherichia coli.
`CCOc1ccc(NC(=O)Cn2nc3c4cc(-c5ccc(C)c(C)c5)nn4ccn3c2=O)cc1`: the Inhibition in the experiment with Staphylococcus aureus was -9.23%; with Escherichia coli, 1.9%.
Consider `NC(=O)CSc1nnc2c(=O)n(-c3ccc(F)cc3)ccn12`, for which the Inhibition with Staphylococcus aureus is reported as 22.03%; in the experiment on Escherichia coli, 3.06%.
With `O=C(Cn1nc2c(SCc3ccc(Cl)cc3)nccn2c1=O)N1CCN(c2ccccc2)CC1`, the Inhibition in the experiment on Staphylococcus aureus is -0.6%; in the experiment with Escherichia coli, -2.68%.
On to `CCOC(=O)c1cccc(NC(=O)Cn2nc3c(Oc4cccc(C)c4C)nccn3c2=O)c1`, for which the Inhibition with Staphylococcus aureus was -16.27%; in the experiment on Escherichia coli, -3.26%.
On to `Cc1ccc(C)c(Cn2nc3c(=O)n(-c4cccc(Cl)c4C)ccn3c2=O)c1`, for which the Inhibition was -0.35% in the experiment with Staphylococcus aureus and -10.27% in the experiment with Escherichia coli.
`CCc1ccc(N(Cc2ccccc2C)S(=O)(=O)c2cccn3c(C)nnc23)cc1`: the figures for the Inhibition in the experiment on Staphylococcus aureus and in the experiment on Escherichia coli were 9.52% and -5.19%, respectively.
In the case of `CC(C)c1ccc(NC(=O)Cn2nc3c(N4CCCCC4)nccn3c2=O)cc1`, the values for the Inhibition with Staphylococcus aureus and in the experiment with Escherichia coli were -8.03% and -4.05%, respectively.
As to `CCCc1nnc2c(=O)n(CC(=O)Nc3cccc(C(C)=O)c3)c3ccccc3n12`, the values for the Inhibition in the experiment with Staphylococcus aureus and in the experiment on Escherichia coli were 2.4% and -14.35%, respectively.
Consider `Cc1ccc(C)c(NC(=O)Cn2nc3c(SCc4ccc(Cl)cc4)nccn3c2=O)c1`, for which the results for the Inhibition in the experiment with Staphylococcus aureus and in the experiment on Escherichia coli were 7.31% and -3.74%, respectively.
For `COC(=O)c1ccc(CN(c2ccc(Cl)cc2)S(=O)(=O)c2ccc3nncn3c2)o1` the same measures were 10.93% and -7.28%.
Turning to `CCOc1ccc(-n2ccn3c(SCC(=O)c4cccc(Cl)c4)nnc3c2=O)cc1`, the Inhibition in the experiment with Staphylococcus aureus amounted to 18.89%; with Escherichia coli, 0.66%.
As to `COc1ccc(Cn2nc3ccc(-c4ccccc4)nn3c2=O)cc1F`, the Inhibition with Staphylococcus aureus was 20.86%; in the experiment with Escherichia coli, 2.33%.
With `COC(=O)c1ccc(NC(=O)Cn2nc3c(N4CCOCC4)nccn3c2=O)cc1`, the Inhibition is given as 12.61% in the experiment with Staphylococcus aureus and 0.79% with Escherichia coli.
Take `CC(C)c1nnc2c(=O)n(CC(=O)Nc3ccc(Br)cc3)c3ccccc3n12`: the figures for the Inhibition in the experiment on Staphylococcus aureus and in the experiment with Escherichia coli were 9.7% and 7.11%, respectively.
For `CCCNC(=O)Cn1nc2nc(Nc3ccc(F)cc3)ccn2c1=O`, the Inhibition in the experiment with Staphylococcus aureus was 8.25%; with Escherichia coli it was -13.63%.
As for `CCc1cccc(NC(=O)Cn2nc3nc(N4CCCCCC4)ccn3c2=O)c1`, the Inhibition in the experiment with Staphylococcus aureus was 0.41%; in the experiment on Escherichia coli it was -5.25%.
As for `Cc1nnc2ccc(S(=O)(=O)N(Cc3ccc(F)cc3)c3cc(F)cc(F)c3)cn12`, the Inhibition is listed as 4.18% with Staphylococcus aureus and -6.59% with Escherichia coli.
In the same order, the values of `Cc1cccc(NC(=O)Cn2nc3c(SC4CCCCC4)nccn3c2=O)c1C` are 2.67% and 2.06%.
Consider `CCCn1c(=O)c2sccc2n2c(CCC(=O)NC(C)C34CC5CC(CC(C5)C3)C4)nnc12` (stereo unspecified), for which the Inhibition is listed as -5.57% in the experiment with Staphylococcus aureus and -7.36% in the experiment with Escherichia coli.
As to `O=C(Cn1nc2nc(Nc3ccc(F)cc3)ccn2c1=O)Nc1cc(F)ccc1F`, the Inhibition in the experiment on Staphylococcus aureus is given as 11.9%; in the experiment with Escherichia coli, -2.67%.
In the same order, the values of `CC1CCCN(c2nccn3c(=O)n(CC(=O)Nc4ccc5c(c4)OCO5)nc23)C1` (stereo unspecified) are -13.51% and -11.79%.
In the same order, the values of `O=S(=O)(c1ccc2nncn2c1)N(Cc1cc(F)cc(F)c1)c1cc(F)cc(F)c1` are -5.61% and -4.65%.
For `Cc1ccc(Cn2c(=O)c3ccccc3n3c(=O)n(CC(=O)Nc4ccc5c(c4)OCCO5)nc23)cc1`, the Inhibition in the experiment on Staphylococcus aureus came out at 6.52%; in the experiment with Escherichia coli it was 1.04%.
Consider `CCC(C)NC(=O)CSc1nnc2c(=O)n(Cc3ccc(F)cc3)ccn12` (stereo unspecified), for which the Inhibition is listed as 1.4% in the experiment on Staphylococcus aureus and -9% with Escherichia coli.
`O=C(Cn1nc2c(N3CCOCC3)nccn2c1=O)Nc1ccccc1Br`: the Inhibition with Staphylococcus aureus came out at 17.91%; in the experiment with Escherichia coli, 6.7%.
For the molecule `COc1ccc(NC(=O)CSc2nnc3c(=O)n(-c4ccccc4)ccn23)cc1OC`, the Inhibition with Staphylococcus aureus is reported as 9.52%; in the experiment with Escherichia coli, -7.32%.
Turning to `Cc1ccc(N(CC(=O)OC(C)(C)C)S(=O)(=O)c2cccn3cnnc23)cc1`, the figures for the Inhibition in the experiment on Staphylococcus aureus and with Escherichia coli were 15.19% and -3.99%, respectively.
In the same order, the values of `CCc1nnc2c(S(=O)(=O)N(Cc3cccc(F)c3)c3ccccc3)cccn12` are 7.57% and -5.76%.
With `O=c1c2sccc2n2c(=O)n(Cc3ccccc3F)nc2n1CCc1ccccc1`, the Inhibition in the experiment on Staphylococcus aureus is 9.4%; in the experiment with Escherichia coli, 0.41%.
`COc1ccc(CN(c2ccc(F)c(F)c2)S(=O)(=O)c2ccc3nncn3c2)cc1`: the figures for the Inhibition with Staphylococcus aureus and with Escherichia coli were -0.97% and -4.01%, respectively.

The values above are taken from ChEMBL document CHEMBL4513146, “CO-ADD screening of Karazin Kharkiv National University (Ukraine) compounds”.
